Laboratory results reported in PubChem BioAssay AID2766 (Sanford-Burnham Center for Chemical Genomics, 2010).
The list shows a part of the results. A number with no mark means an inactive call. Active and inactive are the calls of the source. No stated cut-off is given here; in the data, active means inhibition above about 50%; inactive means the rest.

What follows are molecules tested against Apelin receptor (Homo sapiens) (UniProt P35414) (assay: apelin receptor inhibitors, beta-arrestin readout – cell-based, luminescence, single concentration, uHTS hits, confirmation (AID 2766)). Conditions: APJ beta-arrestin recruitment, antagonist mode, at 20 µM, hits give high values.
Sequence of Apelin receptor (Homo sapiens) (P35414 whole entry, looked up): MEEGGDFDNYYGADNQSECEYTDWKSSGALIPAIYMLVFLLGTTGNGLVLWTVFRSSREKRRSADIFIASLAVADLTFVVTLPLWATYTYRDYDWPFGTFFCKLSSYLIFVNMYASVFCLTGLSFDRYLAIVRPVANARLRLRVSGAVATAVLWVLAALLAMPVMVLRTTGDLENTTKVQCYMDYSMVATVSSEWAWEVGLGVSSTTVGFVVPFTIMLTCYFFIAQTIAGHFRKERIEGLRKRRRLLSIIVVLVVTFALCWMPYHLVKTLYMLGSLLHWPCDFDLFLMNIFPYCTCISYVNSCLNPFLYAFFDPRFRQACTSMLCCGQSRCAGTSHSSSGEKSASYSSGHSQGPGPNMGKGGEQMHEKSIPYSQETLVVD
With `O=[N+]([O-])c1cc(Cl)cc(/C=N/NC(=S)Nc2cc(S(=O)(=O)N3CCOCC3)ccc2Cl)c1O` the inhibition was 62.4% (active). For `O=C(CCc1nc2ccccc2c(=O)[nH]1)OCC(=O)c1cccc(Cl)c1`, the inhibition was 37.2%. `O=C(CSc1cccc2cccnc12)N/N=C/c1cccnc1` was tested, and the inhibition was 43.5%. In the case of `CC(=O)/C(=N\Nc1ccc(Cl)cc1Cl)Sc1cccc2cccnc12`, the inhibition is reported as 78% (active). Work on `COc1cc(/C=C(\C#N)c2nc3c(s2)CC(C)CC3)ccc1O` (centres undefined) yielded an inhibition of 44.7%. `COc1cc(NS(=O)(=O)c2ccc3ccccc3c2)c2ncccc2c1` showed an inhibition of -7.35%. For `Oc1ccc(N=Nc2nccs2)c(O)c1`, the inhibition was 79.8% (active). `Cc1cccc2cc3c(N)c(C(=O)N4CCCc5ccccc54)sc3nc12` showed an inhibition of 47.9%. With `CN1/C(=c2/s/c(=C3/C(=O)N(c4ccccc4)NC3=Nc3ccccc3)n(C)c2=O)C(C)(C)c2ccccc21` the inhibition was 55.3% (active). For `O=[N+]([O-])c1ccccc1S(=O)(=O)Nc1cccc2cccnc12`, the inhibition was 4.57%. With `COc1ccc(NC(=O)/C(Cl)=C(/Cl)S(=O)Cc2ccc(C)cc2)cn1` (centres undefined) the inhibition was 106% (active). `Cc1cccc(-n2c(O)c(C=Nc3ccccc3N)c(=O)[nH]c2=O)c1` showed an inhibition of 8.93%. `COc1ccc(CS(=O)/C(Cl)=C(/Cl)C(=O)Nc2ccc(OC)nc2)cc1` (centres undefined) was tested, and the inhibition was 100% (active). In the case of `COc1cc(/C=C2/SC(=S)N(Cc3ccccc3)C2=O)cc(OC)c1O`, the inhibition is reported as 94.7% (active). `O=C1Nc2ccc([N+](=O)[O-])cc2C1=Nc1cccc(CO)c1` was tested, and the inhibition was 72.5% (active). `O=C(CCl)NNc1cccc(Cl)n1` was tested, and the inhibition was 145% (active). For `COc1cc(/C=N\NC(=O)CNC(=O)c2cccc([N+](=O)[O-])c2)ccc1O`, the inhibition was 2.71%. With `CC1CC2=C(CC1/C=N/NC(N)=S)C(C)(C)CCC2` (centres undefined) the inhibition was 103% (active). With `CN(C)S(=O)(=O)c1cccc(NC(=S)N/N=C/C(=O)c2ccccc2)c1` the inhibition was 52.4% (active). In the case of `O=C1Nc2ccc(Br)cc2/C1=N/N=C/C1=C(N2CCOCC2)C(=C\c2ccccc2)/CC1`, the inhibition is reported as 75.1% (active). In the case of `Cc1csc(NC(=S)Nc2cccc(Cl)c2)n1`, the inhibition is reported as 55.8% (active). For `O=[N+]([O-])c1c(NCCO)cc(Sc2nc3ccccc3s2)c2nonc12`, the inhibition was 105% (active). For `CC(CN1CCOCC1)OC(=O)c1ccc(C(C)(C)C)cc1` (centres undefined), the inhibition was 26.5%. In the case of `CC(C)OC(=O)CN1C(=O)C(=O)c2ccccc21`, the inhibition is reported as 158% (active). With `CSCCC(NC(=O)COc1ccccc1)C(=O)OCC(=O)c1cc2ccccc2o1` (centres undefined) the inhibition was 87.8% (active). For `Cc1cc(/C=N/Nc2ccc([N+](=O)[O-])cn2)c(C)n1-c1cccc(C(=O)O)c1`, the inhibition was 75.3% (active). Molecule `CC(=O)Nc1ccc(NC(=O)c2sc3nc4c(c(-c5ccc(C)cc5)c3c2N)CCC4)cc1` has an inhibition of 5.53%. `CCOC(=O)c1cnc(Nc2nc3ccccc3o2)nc1CSC(=S)N1CCCCC1` was tested, and the inhibition was -22.6%. For `O=c1ccc2c(-c3ccccc3S(=O)(=O)O)c3ccc(O)c(O)c3oc-2c1O`, the inhibition was 69.9% (active). Work on `CC(=O)C1=C(O)C(=O)N(c2ccc(S(N)(=O)=O)cc2)C1c1ccccc1F` (centres undefined) yielded an inhibition of 43.9%. For `COc1cccc2sc(Nc3nc(C)c(C(C)=O)s3)nc12`, the inhibition was 94% (active). Work on `CCc1ccc2c(c1)C1(NN=C(c3ccccc3)S1)C(=O)N2` (centres undefined) yielded an inhibition of 42.9%. `S=C(NNC(=S)NC1CC2CCC1C2)NC1CC2C=CC1C2` (centres undefined) was tested, and the inhibition was 49.1%. `COC(=O)c1ccc(NCC(=O)c2ccccc2)cc1` was tested, and the inhibition was 63.5% (active).
